Screens deposited in PubChem BioAssay by National Center for Advancing Translational Sciences (NCATS).
Most compounds without a hit are left out; they make up all but 4.2% or so of the library.
Mito fusion act = mitochondrial division inhibition or fusion activation | S. cerevisiae fusion-defective mutant growth rescue, CellTiterGlo 48 h | Potency, µM (top dose mostly 46.1 µM), actives largely listed as activators | 320,000 compounds, 0.23% hits; also: nearly all actives have a fitted effect of over 45% in size
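Luminescent cell viability in 1536-well qHTS format served as the measure of rescued growth in ts fusion-mutant S. cerevisiae cultured on non-fermentable YPEG for 48 hours at 37C.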
a7 integrin act = integrin-mediated muscular dystrophy alleviation activation | AID 624291 | alpha7betagal myoblasts, beta-gal FDG fluorescence, 48 h | 350,000 compounds, 0.064% hits | Potency, µM (doses to about 38.3 µM), most hits filed as activators; also: nearly all actives have a fitted effect of over 60% in size
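alpha7betagal+/- myoblasts (passage 13, 250/well) treated 48 h at 37C with compounds at 1:260 dilution of DMSO stock. Lysed, then beta-galactosidase activity read as FDG fluorescence (ex 480/em 540) after 30 min, with pre-read for autofluorescence.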
A-T KAP1 phos = potential ataxia-telangiectasia treatments restoring KAP-1 phosphorylation | F2112 A-T fibroblasts, KAP-1 phosphorylation AlphaLISA; neocarzinostatin DNA damage 30 min before lysis | Potency, µM (titrated, usually from 57.5 µM), most hits filed as activators | 320,000 compounds, 0.19% hits | AID 485349; also: nearly all actives have a fitted effect of over 45% in size
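hTERT-immortalized A-T patient fibroblasts (F2112), 500 cells/well in OPTI-MEM, 1% FBS, got compounds for 60 min, then NCS for 30 min at 37C. Lysates were then assayed for phospho-KAP-1 by AlphaLISA (anti-pKAP1 donor, anti-KAP1 acceptor beads), 6 hr at 25C.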
MCF10A rerep = inducers of DNA re-replication in MCF 10A breast cells; AID 624296; 350,000 compounds, 2.9% hits; MCF 10A DNA re-replication, Hoechst nuclear intensity, 48 h; Potency, µM (titrated, usually from 46.1 µM), actives largely listed as activators; also: nearly all actives have a fitted effect of over 50% in size
SW480 rerep = DNA re-replication induction in SW480 cells. SW480 DNA re-replication, Hoechst DNA content imaging, 48 h. Potency, µM (titrated, usually from 46.1 µM), hits mostly activators. 340,000 compounds, 1.8% hits. AID 624297; also: nearly all actives have a fitted effect of over 55% in size
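Image-based read-out: total Hoechst fluorescence of nuclei (405 nm excitation, 500-530 nm emission), with hits raising the fraction of high-intensity nuclei. SW480 colon cells incubated 48 hr with compounds at 37 C.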
Hits are given with their value; n = inactive; u = inconclusive; x = no result given; [ ] = another dose, or the depositor's remark. Calls follow the shape of the dose curve; as a rule, active = well fitted activation curve with a large enough effect; inconclusive = small, poorly fitted or top-dose-only effect; inactive = no such curve, though single readings can be large or run the other way.

SMILES	Mito fusion act	a7 integrin act	A-T KAP1 phos	MCF10A rerep	SW480 rerep
COc1ccc(-c2noc(CNC(=O)c3ccc4c(c3)OCO4)n2)cc1OC	n	n	n	n	n
Cc1ccc(COC(=O)c2ccc3ccccc3n2)cc1	n	n	n	n	n
O=C(Nn1c(-c2ccncc2)nc2ccccc2c1=O)c1ccccc1Br	n	n	n	n	n
Cc1ccc(S(=O)(=O)N2CCC(=O)N(C(COC(=O)Nc3ccccc3)Cc3ccccc3)CC2)cc1 (stereo not drawn)	n	n	n	n	n
COc1ccc(C(=O)Nc2ccc(N3CCN(C(=O)C(C)C)CC3)cc2)cc1[N+](=O)[O-]	n	n	x	n	n
CCCC[n+]1ccn(-c2nc3ccccc3nc2[N-]S(=O)(=O)c2ccc(Br)cc2)c1	n	n	n	u	18.4µM
COc1ccc(C(=O)Nc2ccc(OCC(F)(F)C(F)F)c(C(F)(F)F)c2)cc1OC	n	n	n	n	n[9.22 µM]
COc1ccc(/C=N\N=C2/SC(CC(=O)O)C(=O)N2c2ccc(O)cc2)cc1 (stereo not drawn)	n	n	n	16µM	n
O=C(CCN1CCCCC1)c1ccc2c(c1)OCO2	n	n	n	u	n[9.22 µM]
COc1cc(/C=C2\CCC/C(=C\c3ccc(O)c(OC)c3)C2=O)ccc1O	n	n	n	4.1µM	u
CCC(CC)CN1CCC(CN2C(=S)NC[C@@H]2[C@@H](C)CC)CC1	x	n	x	n	n
Cc1ccccc1N=C1SC(CC(=O)Nc2ccc3ccccc3c2)C(=O)N1Cc1ccccn1 (stereo not drawn)	n	n	x	n	u
O=C(CN1C(=O)C(=O)N(Cc2ccccc2)C1=O)Nc1cc(Cl)cc(Cl)c1	n	n	n	u	18µM
O=C(c1cc2ccccc2o1)N(C1CC1)C1(C(=O)Nc2ccccc2)CCCC1	n	n	n	n	n
O=C(CNC(=S)N(Cc1ccccc1)Cc1ccccc1F)NCc1ccccc1	n	n	n	u	n
COc1cc(C(=O)Nc2cccc(-c3nc4cc(C)ccc4o3)c2C)cc(OC)c1OC	n	n	n	7.3µM	n
COc1ccc(C#Cc2c(-c3ccsc3)oc3ccc(N4CCOCC4)cc23)cc1	x	n	x	16µM	n
Cc1ccc(Nc2nc(NCc3ccco3)c3ccccc3n2)cc1	n	n	n	u	u
CCCCOc1ccc(C(=O)NCC(=O)OC2CCOC2=O)cc1 (stereo not drawn)	n	n	x	3.26µM	u
CC1CC(C)CN(C(=O)c2cc3c(=O)n4ccccc4nc3s2)C1 (stereo not drawn)	n	n	n	21µM	n
O=[N+]([O-])c1ccc(NC(=S)NCc2ccncc2)cc1	u	n	n	n	n
COc1ccc(-c2ccc3c(c2)S(=O)(=O)c2cccc(C(=O)NCc4cccc(OC(F)(F)F)c4)c2C3=O)cc1OC	x	n	n	1.8µM	n
COc1ccc(C(=O)c2cc([N+](=O)[O-])ccc2N2CCCC2)cc1	u	n	n	1.46µM	18.4µM
Cc1cc(C)n2c(SCc3ccc(Br)cc3)nnc2n1	n	n	3.55µM	n	n
COc1ccc(S(=O)(=O)N(C)C[C@H]2OCc3cnnn3CCCC(=O)N([C@@H](C)CO)C[C@H]2C)cc1	x	n	x	x	x
SMILES	Mito fusion act	a7 integrin act	A-T KAP1 phos	MCF10A rerep	SW480 rerep
Cc1ccc(C)c(NC(=S)N2CCC(NC(=O)C3CCCCC3)CC2)c1	n	n	n	n	n
O=C1C=C(c2ccccc2)CC(/C=C/c2ccccc2)C1 (stereo not drawn)	15.8µM	n	n	n	n
CCOc1ccc(-n2c(SCC(=O)Nc3ccc(Br)cc3)nc3n[nH]c(C)c3c2=N)cc1	n	n	n	15µM	u
Cc1ccc(-c2cc(C(F)(F)F)n3nc(C(=O)NCC45CC6CC(CC(C6)C4)C5)cc3n2)cc1	n	x	x	x	x
C/C=C(\C)CN1CCC(n2nccc2NC(=O)CCOc2ccccc2)CC1	n	n	n	n	18µM
COc1ccc(-c2cc(C(=O)N/N=C/c3cccnc3)c3cc(C)cc(C)c3n2)cc1	n	n	n	16µM	u
CN1CCN(C(=O)CCN2C(=O)/C(=C/c3cccc(Br)c3)SC2=S)CC1	n	n	n	15µM	u
Cc1ccc([C@H]2N[C@]3(CCCN(CC4CCCCC4)C3=O)[C@H]3C(=O)N(C)C(=O)[C@@H]23)cc1	x	n	x	x	x
